Screening data (PubChem)
An excerpt weighted towards active compounds, which were near 3.4% of everything screened.
HIF-2a block: HIF-2a inhibition; 786-0 RCC cells HIF-2a reporter, luciferase luminescence, overnight; inhibition, % at 18.8 µM; actives 0.72% (n = 360,000);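 active = inhibition of the luminescence signal of 40% or more relative to plate controls, in a single-dose primary screen at 18.75 µM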
LMP1 NFkB inh: reduces LMP1-driven NF-kappaB luciferase signal; LMP1-induced NF-kappaB luciferase reporter cells, luminescence; inhibition, % at 12.5 µM; actives 0.69% (n = 350,000); AID 504558; in the data active = inhibition above about 41%;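 also: 0% = neutral control wells and 100% = reference inhibitor control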
TROY NFkB inh: blocks TROY-dependent signaling in reporter cells; Q293 LMP1-TROYcd NF-kB luciferase reporter, 4 h; inhibition, % at 10 µM; actives 0.98% (n = 360,000);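 active = compounds whose plate-normalised and pattern-corrected inhibition of the luciferase reporter signal at the single screening dose is 50% or more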
Shn3 inh set2: Schnurri-3 reporter inhibition in Clone20 osteoblasts | actives 0.52% (n = 360,000) | AID 588674 | inhibition, % at 12.5 µM | Clone20 osteoblast Shn3 3'UTR firefly luciferase, 24 h;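 active = mean inhibition of at least 75% with every replicate also reaching 75%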;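 also: 0% = median of neutral control wells and 100% = pilot-screen positive control compound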
TRPM1 prom inh: reduces MITF-dependent TRPM1 promoter luciferase signal. inhibition, % at 12.5 µM. actives 0.83% (n = 330,000). SK-MEL-5 TRPM1 promoter luciferase, 24 h. AID 488899;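 active = mean inhibition across replicates of 60% or more, whatever share of single replicates reaches that level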
TWEAK Fn14 block: inhibitors of TWEAK-Fn14 interaction signaling | TWEAK-stimulated Fn14 reporter cells, luciferase luminescence, 8 h | inhibition, % at 10 µM | actives 2% (n = 360,000) | AID 1159606; in the data active = inhibition above about 50%
Starred values were filed as active, the others as inactive; · = not tested or not shown.

SMILES | HIF-2a block | LMP1 NFkB inh | TROY NFkB inh | Shn3 inh set2 | TRPM1 prom inh | TWEAK Fn14 block
CCN(CC)C(=O)C1=C(C)N(Cc2ccc(C(C)(C)C)cc2)C(=O)C(CC(=O)NCCN2CCOCC2)C1 (centres undefined) | -2.6 | 0.1 | 6.1 | -16.8 | · | 0.9
N/C(=N\OC(=O)c1cccc(Br)c1)c1ccccn1 | 24.2 | 45.1* | 65.8* | -23.5 | 5.9 | 86.4*
CC1(C(=O)NS(=O)(=O)C2CC2)CCN(C(=O)c2cccc(OC(F)(F)F)c2)C1 (centres undefined) | 13.8 | · | -4.5 | 0.5 | · | -14.2
Nc1nc(N)nc(C2C=CCCC2)n1 (centres undefined) | 1.2 | -53.3 | -6.0 | 7.8 | 0.9 | -10.3
O=Cc1cc(CCC(=O)O)ccc1O | -6.7 | 53.3* | 12.3 | 2.2 | -5.8 | -3.8
Cn1cc(CN2CCCC(CO)(Cc3cccc(Cl)c3)C2)cn1 (centres undefined) | 6.8 | -0.1 | 10.5 | -20.3 | -11.0 | -3.4
CCN(CC)C(=S)SCc1csc(CC(=O)Nc2ccccc2C)n1 | 9.6 | -12.5 | 12.5 | 15.5 | 15.4 | 0.8
Cc1ccc(-c2cc(=O)c3cc(C)ccc3[nH]2)cc1 | -94.9 | 23.7 | 15.9 | -32.6 | 8.2 | 66.6*
CCc1nc(NCCc2ccccn2)c2nnn(Cc3ccccc3F)c2n1 | 2.4 | 0.6 | 5.1 | 23.7 | 3.3 | 13.7
COc1ccc(-c2cc3ccccc3n2CC(O)CN2CCCCC2)cc1 (centres undefined) | 1.1 | -5.4 | -1.0 | -28.4 | -13.2 | 7.3
COc1cc([C@@H]2c3cc4c(cc3[C@H](O)[C@H]3COC(=O)[C@H]23)OCO4)cc(OC)c1OC | 28.5 | -4.1 | 5.5 | 10.3 | 61.3* | -0.3
O=C(CSc1nnnn1-c1ccccc1)NC(=O)Nc1ccc2c(c1)OCCO2 | -193.1 | 0.9 | -39.8 | 11.0 | -36.8 | 1.6
O=C(CSc1nnc(-c2ccc(Cl)cc2)n1Cc1ccco1)Nc1ccc2c(c1)OCCO2 | 5.7 | 4.9 | 52.1* | 3.3 | 9.1 | 10.1
Cc1ccc(Cl)cc1NC(=O)[C@@H]1CCC(=O)N1C1OC(=O)c2ccccc21 (some centres undefined) | 11.8 | -1.2 | 14.8 | -2.2 | -2.6 | -6.6
Cc1ccc([C@H]2C[C@@H](n3cc(-c4ccc(F)cc4)nn3)[C@H](O)CN2C(=O)C2CCCCC2)cc1 | 4.8 | -0.7 | -0.8 | 13.6 | · | 14.5
CCN(c1cccc(C)c1)S(=O)(=O)c1ccc2c(c1)CCN2C(C)=O | 25.9 | 9.1 | 34.5 | 45.0 | 13.2 | 93.4*
CC(O)c1cccc(NC(=O)CC(c2ccccc2)c2ccccc2)c1 (centres undefined) | 9.5 | 2.2 | -2.4 | -0.3 | 16.0 | 86.4*
O=C(NCc1ccncc1)C(=O)NCC1OCCN1S(=O)(=O)c1cc(F)ccc1F (centres undefined) | 9.6 | -2.2 | -7.6 | 11.3 | 1.9 | -16.3
Cc1cc(NC(=O)CSc2nnc(-c3ccccc3C)n2C)no1 | 7.1 | 1.7 | -5.4 | -7.6 | -5.3 | -8.1
FC(F)(F)c1ccccc1-n1c(-c2cnccn2)n[nH]c1=S | -22.6 | 2.8 | 65.4* | -10.2 | 4.7 | 83.9*
CNC(=O)c1cccc(NC(=O)c2cc(-c3ccccc3)nc3c2cnn3C(C)C)c1 | 6.4 | -0.6 | 17.4 | 23.9 | 23.0 | 47.5
COc1ccc(S(=O)(=O)N2CCOCC2)cc1NC(=O)COC(=O)CCS(=O)(=O)c1ccc(C)cc1 | -5.4 | 67.8* | 1.5 | -56.0 | 0.6 | 6.7
C=CC[C@@H](CC(=O)N(CCO)Cc1ccccc1)C(=O)N[C@@H](COC(=O)[C@@H](CC=C)Cc1ccc(F)cc1)Cc1c[nH]c2ccccc12 | 14.9 | 6.7 | 44.9 | 30.1 | 7.1 | 57.4*
COc1ccc(OCC(=O)N2CCN(c3nnc(-c4ccc(C)cc4)c4ccccc34)CC2)cc1 | 19.9 | 21.0 | 58.7* | 66.1 | 34.5 | -2.0
O=C(CSc1nc2c(cnn2-c2ccc(F)cc2)c(=O)[nH]1)N1N=C(c2cccs2)CC1c1ccc(F)cc1 (centres undefined) | 8.3 | · | 50.3* | 4.8 | · | 56.6*
SMILES | HIF-2a block | LMP1 NFkB inh | TROY NFkB inh | Shn3 inh set2 | TRPM1 prom inh | TWEAK Fn14 block
CCc1ccc(OCC(=O)NNC(=O)c2cc(S(=O)(=O)N(C)C)ccc2N2CCCC2)cc1 | 5.5 | -0.9 | -23.1 | 3.8 | 9.2 | -8.1
CCOC(=O)C1=C(CNCc2ccccc2Cl)NC(=O)NC1c1cccc([N+](=O)[O-])c1 (centres undefined) | 12.5 | 1.2 | 6.0 | -4.0 | 5.2 | 0.7
c1cc2[nH]snc2c2nc(C3CC3)nc12 | -51.9 | 26.8 | 39.8 | -3.0 | -1.5 | 61.8*
Cc1cc(C(=O)Cn2nc(C(=O)O)c3ccccc3c2=O)c(C)n1-c1ccccc1 | -99.9 | 9.4 | 70.2* | -15.6 | -19.6 | 35.5
Cc1cc(C(=O)COC(=O)c2ccc[nH]c2=O)c(C)n1C1CC1 | -36.6 | 2.1 | 19.4 | -25.2 | -18.3 | 30.7
CC(=O)c1ccc(Nc2nc(C)cc(C)n2)cc1 | -234.4 | 79.9* | -49.7 | -13.9 | -64.3 | -3.1
CC(=O)NC(c1ccco1)c1ccc2cccnc2c1O (centres undefined) | 5.3 | 24.6 | 9.0 | 73.6 | 51.9 | 26.0
Cc1cc2ncn(CS(C)(=O)=O)c2cc1C | 4.5 | 5.7 | -6.7 | -1.6 | 3.0 | 0.3
COc1ccc2cc3cc(C(=O)NCCN4CCN(c5ccccc5F)CC4)oc3nc2c1 | -2.3 | 20.7 | 59.8* | 10.0 | 44.8 | 67.2*
Cc1ccc(S(=O)(=O)Nc2ccc(Cl)cc2O)cc1 | -27.1 | · | · | · | · | ·
C#CCOCCOCCOCCNc1nc(N2CCN(C(=O)CCCCCCCCCCNC(=O)Cn3cc(C[C@@H](C)O)nn3)CC2)nc(N2CCN(C(=O)CCCCCCCCCCNC(=O)[C@@H]([C@H](C)CC)n3cc(CCCCCN)nn3)CC2)n1 | 0.6 | -32.2 | 68.5* | 20.0 | 98.8* | -9.3
CCc1nc2c(OCc3ccccc3C(=O)OC)cccn2c1N(C)C(=O)c1cccc(OC)c1 | 2.3 | · | -13.5 | -13.2 | · | -29.6
O=[N+]([O-])c1ccc(O)c2ncccc12 | 2.0 | 33.3 | -15.4 | 56.5 | 44.5 | 26.1
COc1ccc(C(=O)Oc2cccc(Nc3ncnc4ccccc34)c2)cc1OC | -8.9 | 34.1 | 53.6* | 14.6 | -3.3 | 82.3*
Cc1ccc(C(=O)/C=C/c2cn(CN3CCN(C)CC3)c3ccccc23)cc1 | -471.5 | -26.5 | -37.0 | -75.9 | -75.3 | 8.6
Cc1cccc(NC(c2ccc(C)s2)c2ccc3ccc(C)nc3c2O)n1 (centres undefined) | 65.8* | -11.6 | -6.7 | 58.8 | 14.9 | 40.7
C#CCOCCOCCOCCNc1nc(N2CCN(C(=O)CCCCCCCCCCNC(=O)Cn3cc(C[C@@H](C)O)nn3)CC2)nc(N2CCN(C(=O)CCCCCCCCCCNC(=O)[C@@H]([C@H](C)O)n3cc(C)nn3)CC2)n1 | -4.7 | -29.6 | -19.1 | -3.1 | 46.1 | 83.8*
Cc1noc(NS(=O)(=O)c2ccc(NC(=O)c3ccccc3NS(=O)(=O)c3ccc(F)c(F)c3)cc2)c1C | 14.6 | -4.6 | -5.5 | -17.5 | -12.0 | -33.1
CC(=O)Oc1cccc2c1C(=O)C1CC=CC(OC(C)=O)C1C2=O (centres undefined) | -32.5 | -3.4 | -18.3 | -10.6 | -0.8 | -27.3
COC(=O)c1ccc2c(c1O)C(=O)c1ccccc1C2=O | -152.8 | -10.2 | -24.2 | -21.6 | 97.1* | -42.2
CC1(C)CC(N2CCN(c3ccccc3)CC2)=CC(=[N+]2CCCC2)C1 | 1.4 | 6.7 | 22.3 | 86.4* | 56.8 | 34.3
Cn1c(-c2ccccc2)c(C=O)c2ccccc21 | -52.8 | -9.3 | -17.8 | 4.7 | -17.2 | 7.7
COc1cccc(C2c3[nH]c4ccccc4c3C[C@H]3C(=O)N(c4ccccc4C(=O)N4CCC(C(=O)O)CC4)C(=O)N23)c1 (some centres undefined) | 19.1 | -5.2 | 6.1 | -5.1 | 14.3 | -8.6
COc1ccc(C(=O)N/C(=C\c2ccc3c(c2)OCO3)C(=O)NCCc2nc3ccccc3[nH]2)cc1 | -57.7 | -4.7 | 17.9 | -42.7 | -5.7 | -15.9
